Measurements published in the supplement of paper PMC12297408.
Where a name gives a salt, the structure may show the parent alone. Out of some 1,300 compounds screened, about 40 (3%) showed activity. Shown is part of a subset that was picked to be rich in actives. Unmarked numbers belong to inactive results.

Test system: Plasmodium falciparum NF54/iGP1_RE9H ulg8 stage V gametocytes
Test: gametocyte viability (luciferase signal relative to DMSO control) (% of DMSO control); higher = less gametocytocidal activity, active = 50 or less
Details: exposure time: 72 h
Method in brief: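 Stage V gametocytes of the NF54/iGP1_RE9Hulg8 line (day 12; ~2.5% gametocytemia, 3% hematocrit), in medium containing 0.5% Albumax II, were dispensed into 96-well plates with compounds spotted in nanolitre volumes from 10 mM DMSO stocks, for final concentrations of 10 µM or 1 µM in a single well each. After 72 h at 37 °C, 90 µl from each well was combined with 10 µl D-luciferin (30 mg/ml), and luminescence was measured on an IVIS Lumina II. Viability was expressed against the mean of the DMSO vehicle wells on the same plate.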

Row | SMILES | gametocyte viability (concentration: 1 µM) | gametocyte viability (concentration: 10 µM)
1 | CN(C)[C@@H]1C(=O)C(C(N)=O)=C(O)[C@@]2(O)C(=O)C3=C(O)c4c(O)ccc(Cl)c4[C@@](C)(O)[C@H]3C[C@@H]12 [Chlortetracycline hydrochloride] | 88.2 | 88.7
2 | C[C@]12CC[C@H](O)C[C@H]1CC[C@@H]1[C@@H]2C[C@@H](O)[C@]2(C)[C@@H](C3=CC(=O)OC3)CC[C@]12O [Digoxigenin] | 74.9 | 72.3
3 | CC[C@@]1([C@@H]2O[C@@H]([C@H]3O[C@@](O)(CO)[C@H](C)C[C@@H]3C)C[C@@H]2C)CC[C@H]([C@]2(C)CC[C@]3(C[C@H](O)[C@@H](C)[C@@H]([C@@H](C)[C@@H](OC)[C@H](C)C(=O)O)O3)O2)O1 [Monensin sodium salt] | 28.8 (active) | 0.676 (active)
4 | C[C@]12CCC(=O)C=C1C=C[C@@H]1[C@@H]2CC[C@@]2(C)[C@H]1CC[C@@]2(O)CCC(=O)O [Canrenoic acid potassium salt] | 83.5 | 82.3
5 | C=CC[C@]1(O)CC[C@H]2[C@@H]3CCC4=CC(=O)CCC4=C3C=C[C@@]21C [Altrenogest] | 56.8 | 33.1 (active)
6 | C[C@@H]1O[C@@H](O[C@@H]2C=C3CC[C@@H]4[C@H](CC[C@]5(C)[C@@H](c6ccc(=O)oc6)CC[C@]45O)[C@@]3(C)CC2)[C@H](O)[C@H](O)[C@H]1O [Proscillaridin A] | 81.2 | 76.2
7 | O[C@@H]1CCCC[C@H]1N1CCC(c2ccccc2)CC1 [L(-)-vesamicol hydrochloride] | 91.8 | 84.9
8 | COc1ccc(CCN2CCC(Nc3nc4ccccc4n3Cc3ccc(F)cc3)CC2)cc1 [Astemizole] | 92.7 | 36.4 (active)
9 | CCC1(c2cccc(O)c2)CCCCN(C)C1 (stereo not given) [Meptazinol hydrochloride] | 83 | 81.4
10 | CN1CCC2(C)c3cc(O)ccc3N(C)C12 (single isomer, unassigned; (-)) [(-)-Eseroline fumarate salt] | 74.2 | 44.8 (active)
11 | CN1[C@@H]2CC[C@H]1C[C@@H](OC1c3ccccc3CCc3ccccc31)C2 [Deptropine citrate] | 99.2 | 86.5
12 | CCNCC(O)c1cccc(O)c1 (stereo not given) [Etilefrine hydrochloride] | 87.9 | 90.2
13 | CN1C[C@H](C(=O)N[C@]2(C)O[C@@]3(O)[C@@H]4CCCN4C(=O)[C@H](Cc4ccccc4)N3C2=O)C[C@@H]2c3cccc4[nH]cc(c34)C[C@H]21 [Dihydroergotamine tartrate] | 66.8 | 42.4 (active)
14 | CCCCCC[C@H]1C(=O)O[C@H](C)[C@H](NC(=O)c2cccc(NC=O)c2O)C(=O)O[C@@H](C)[C@@H]1OC(=O)CC(C)C [Antimycin A] | 86.4 | 94.3
15 | CN1[C@@H]2CC[C@H]1C[C@@H](OC(=O)[C@H](CO)c1ccccc1)C2 [Hyoscyamine (L)] | 86.7 | 91.7
16 | C[C@]12COC(=O)C[C@@H]1CC[C@@H]1[C@@H]2CC[C@@]2(C)[C@H]1CC[C@]2(C)O [Oxandrolone] | 81.4 | 78.9
17 | CCCN1C[C@H](CSC)C[C@@H]2c3cccc4[nH]cc(c34)C[C@H]21 [Pergolide mesylate] | 78.2 | 82.3
18 | Fc1ccc(C(OCCN2CCN(CCCc3ccccc3)CC2)c2ccc(F)cc2)cc1 | 81.5 | 86
19 | CNC(=O)Oc1ccc2c(c1)[C@]1(C)CCN(C)[C@@H]1N2C [Eserine sulfate, physostigmine sulfate] | 83.4 | 79
20 | CC[C@@H](C(N)=O)N1CCCC1=O [Levetiracetam] | 83.8 | 85.3
21 | CCN[C@@H](C)Cc1cccc(C(F)(F)F)c1 [Dexfenfluramine hydrochloride] | 95.2 | 90.6
22 | CC(C)C[C@H]1C(=O)N2CCC[C@H]2[C@]2(O)O[C@](NC(=O)[C@@H]3C=C4c5cccc6[nH]c(Br)c(c56)C[C@H]4N(C)C3)(C(C)C)C(=O)N12 [Bromocryptine mesylate] | 84.2 | 66.9
23 | C(#CCN1CCCC1)CN1CCCC1 [Tremorine dihydrochloride] | 91.5 | 94.7
24 | C[N+]1([O-])[C@@H]2C[C@@H](OC(=O)[C@H](CO)c3ccccc3)C[C@H]1[C@@H]1O[C@@H]12 (stereo not given in full) [Scopolamin-N-oxide hydrobromide] | 91.5 | 94.5
25 | C#C[C@]1(O)CC[C@H]2[C@@H]3CCC4=CC(=O)CCC4=C3C=C[C@@]21CC [Gestrinone] | 86.6 | 74.2
